D2 ag-1: human D2 receptor agonism in beta-arrestin assay | P14416 | DiscoveRx PathHunter D2 beta-arrestin, luminescence, 90 min; 100% = 57 uM dopamine signal | activation, % (test concentration not listed) | 360,000 tested, 0.084% active | AID 624465; in the data active = activation above about 40%; inconclusive = between about 15% and that limit
Target sequence (P14416 whole entry, looked up): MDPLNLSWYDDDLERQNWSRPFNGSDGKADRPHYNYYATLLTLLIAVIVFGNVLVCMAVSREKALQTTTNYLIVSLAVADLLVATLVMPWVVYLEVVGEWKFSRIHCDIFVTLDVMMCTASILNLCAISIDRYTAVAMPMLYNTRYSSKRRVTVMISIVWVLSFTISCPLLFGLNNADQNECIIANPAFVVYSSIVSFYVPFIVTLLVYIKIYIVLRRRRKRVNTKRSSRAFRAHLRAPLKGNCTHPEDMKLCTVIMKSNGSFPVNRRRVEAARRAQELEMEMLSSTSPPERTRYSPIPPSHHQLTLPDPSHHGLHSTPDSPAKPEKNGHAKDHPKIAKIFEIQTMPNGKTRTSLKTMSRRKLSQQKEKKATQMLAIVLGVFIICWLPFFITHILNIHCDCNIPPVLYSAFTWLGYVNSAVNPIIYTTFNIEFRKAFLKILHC
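Agonist mode: compounds alone added to overnight-plated D2 PathHunter cells for 90 min at 37 C, with 57 uM final dopamine (EC100) defining full response. Beta-arrestin recruitment detected by chemiluminescent reagent, read after 1 h at ambient temperature.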
D2 PAM-1: positive allosteric modulators of human D2 dopamine receptor; DiscoveRx D2 beta-arrestin cells, luminescence, 90 min; 100% = 57 uM dopamine signal; potentiation, % (test concentration not listed); P14416; 360,000 tested, 0.23% active; in the data active = potentiation above about 50%; inconclusive = mostly about 30% to 49%
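D2 cells co-treated with compound plus 50 nM dopamine (EC20) for 90 min at 37 deg C to detect potentiation. Beta-arrestin recruitment was read as enzyme-fragment luminescence after 1 h at ambient temperature. Full response was set by 57 uM dopamine.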
D2 ag-2: activates the human D2 dopamine receptor; HEK293 T-REx D2 cells, calcium flux agonist mode; activation, % at 2 µM; 340,000 tested, 0.53% active; AID 485358;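 active = activation over 3 SD above normal in the single-dose calcium agonist read, cut at about 30% in these data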; also: 0% is about no effect
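Calcium-flux readout, 1 cycle/sec over 180 s following compound pin transfer, in inducible HEK293 Trex D2 cells (force-coupled); dopamine controls included. Positive calcium responses during this window marked compounds as potential agonists.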
D2 antagonist: D2 dopamine receptor (human) antagonism; 340,000 tested, 2% active; HEK293 TREx D2 cells, calcium flux, dopamine EC80; inhibition, % at 10 µM; P14416; in the data active = inhibition above about 30%; inactive = below that, where a call was filed; also: 0% is about no effect
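Calcium mobilization kinetics were recorded at 1 s intervals in tetracycline-induced HEK293 T-REx D2 cells, first for 180 s after compound addition and then 180 s after EC80 dopamine.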
D2 PAM-2: positively modulates the human D2 dopamine receptor allosterically; HEK293 T-REx D2, calcium flux, EC20 dopamine potentiation; potentiation, % at 10 µM; 340,000 tested, 0.34% active;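 active = potentiation over 3 SD above the plate norm, cut at about 30% in these data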; also: 0% is about no effect
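Primary screen. Calcium kinetics in induced HEK293 T-REx D2 cells: compound pre-addition 180 s, EC20 dopamine, 180 s more.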
Starred values were filed as active, the others as inactive; ? = inconclusive; . = no result given. An excerpt weighted towards active compounds, which were near 2.4% of everything screened.

SMILES | D2 ag-1 | D2 PAM-1 | D2 ag-2 | D2 antagonist | D2 PAM-2
Cc1cc(C)cc(Nc2cc(=O)n(C3CCCCC3)c(=O)[nH]2)c1 | 1.1 | -1.3 | 1.3 | 6.3 | 3.3
COc1ccc(OC)c(NC(=O)C2CC(/C=C/c3ccccc3)=NO2)c1 (stereo not drawn) | 1.9 | -1.5 | 32.6* | -20.2 | -11.3
O=S(=O)(c1ccsc1)N1CC=C(c2ccccc2)CC1 | 10.3 | -4.7 | 36.4* | 34.7* | -11.6
CCOc1ccccc1N(CC)C(=O)c1noc2c1COc1ccc(C)cc1-2 | . | . | -0.3 | . | -2.9
CC1(C)ON(C2CCCCC2)[C@H]2c3nc4ccccc4n3C[C@H]21 | -0.2 | -0.1 | 1.6 | 39.0* | 1.2
Cc1ccc(CCNC(=O)c2cn(C)c3ccc(S(=O)(=O)N4CCCCC4)cc3c2=O)cc1 | . | . | 0.3 | . | -3.2
O=C(c1ccccc1)c1ccc2c(c1)OCCOCCOCCOCCO2 | -2.8 | -6.5 | -1.5 | 50.3* | 9.7
C=CCNC(=S)Nc1sc2c(c1C(=O)OCC)CCN(C(=O)OCC)C2 | -0.6 | -17.2 | 0.1 | -13.4 | 39.7*
CCCc1nc2c(=O)n(C)c(=O)nc-2n(C)n1 | 54.3* | 29.9 | 0.4 | -6.4 | -2.1
COc1ccccc1/C=C/C(=O)NCC(=O)N/N=C/c1cc(Br)ccc1OC | -0.9 | -11.8 | 0.2 | 64.2* | -9.7
CCNc1nc(NCC)nc(N(C#N)C(C)C)n1 | -2.0 | -2.2 | -0.1 | 6.8 | 8.7
Cc1ccc(C(=O)Nc2c(C(=O)N3CCOCC3)cnn2-c2ccccc2)cc1 | -2.9 | -7.9 | -0.9 | -30.8 | 32.6*
COc1ccc(S(=O)(=O)N2CCN(c3ccc(Cl)c(Cl)c3)CC2)c2ccccc12 | . | . | -0.3 | . | 13.1
CC1CCN(CCNC(=S)Nc2ccc(Cl)cc2)CC1 | -2.8 | -17.3 | 1.2 | 30.7* | -15.0
COc1ccc(-c2nc3ccc([N+](=O)[O-])cc3[nH]2)cc1 | 3.0 | 17.5 | 0.8 | 1.5 | 5.0
CCCc1cc(=O)[nH]c(SCC(=O)N2CCN(c3ccccc3)CC2)n1 | 0.2 | -19.9 | 0.4 | 38.3* | -4.5
CN(CC(=O)NCCc1ccc(S(N)(=O)=O)cc1)CC(=O)Nc1ccc(Cl)c(C(F)(F)F)c1 | 1.7 | -16.0 | . | . | .
CC1CCC(NC(=O)C2(C)Cc3ccccc3C(=O)N2Cc2ccc(Cl)cc2)CC1 (stereo not drawn) | . | . | 4.1 | . | 10.0
Cc1noc(C)c1C(=O)OCC(=O)NC1CCCCC1C (stereo not drawn) | -4.6 | -46.4 | 1.0 | -10.1 | 37.1*
CCCCCOc1c(Cl)cc(C(=O)N(Cc2ccc(C)o2)C2CCS(=O)(=O)C2)cc1Cl (stereo not drawn) | . | . | -1.3 | . | 6.0
CCOc1ccc(Cn2c3ccc(OC)cc3c3nc4ccccc4nc32)cc1 | 0.9 | 8.9 | 1.6 | 5.2 | 2.8
CC1=C(C(=O)NCc2ccccc2C)C2(CCCCCC2)OC1=O | . | . | -1.6 | . | 7.8
O=c1c2c([N+](=O)[O-])cc([N+](=O)[O-])cc2sn1-c1ccc(Br)cc1 | 10.7 | 60.6* | 0.6 | 7.0 | -1.9
COc1cccc(-c2noc(N)c2C#N)c1 | ? | ? | -0.1 | -1.1 | 2.7
CC(=O)N1c2ccc(S(=O)(=O)NCC3CCC(C(=O)Nc4ccc(C)cn4)CC3)cc2CC1C (stereo not drawn) | 1.4 | -9.8 | -0.1 | -13.6 | 34.2*
SMILES | D2 ag-1 | D2 PAM-1 | D2 ag-2 | D2 antagonist | D2 PAM-2
COc1cccc(NC(=O)C2CCCN2C(=O)Nc2ccccc2)c1 (stereo not drawn) | -4.6 | -14.3 | -0.5 | 33.5* | 4.5
O=C(Cn1ncc2c(=O)oc3ccccc3c21)Nc1cc(F)ccc1F | . | . | . | . | 1.3
Cc1ccccc1NCC(=O)N/N=C/C(Br)=C/c1ccccc1 | -0.1 | -8.2 | -0.5 | -6.5 | 32.5*
COc1cc2c(cc1OC)-c1n[nH]c(=S)n1C(C)(C)C2 | -4.3 | -30.9 | 1.9 | -0.6 | 35.0*
COc1ccc2c(c1)CC(C(=O)NCCCN1CCN(c3ccccc3F)CC1)CO2 (stereo not drawn) | . | . | . | . | -25.3
O=S1(=O)CC(O)C(NCc2ccco2)C1 (stereo not drawn) | 0.2 | -11.0 | 0.8 | 33.9* | -5.9
CCOC(=O)CC1=C(C(=O)OCC)C(c2cccnc2)C(C#N)=C(N)O1 (stereo not drawn) | -1.3 | -3.5 | 0.3 | -0.7 | 2.3
O=C(NC1CCN(Cc2ccccc2)CC1)C1COc2ccccc2O1 (stereo not drawn) | 3.1 | -45.6 | -1.8 | 34.2* | -24.9
